Experimental findings from PubChem BioAssay AID504332 (National Center for Advancing Translational Sciences (NCATS), 2011) are described below.

The structures appear in SMILES notation. Among all 350,000 compounds or so, about 31,000 (8.9%) were called active. Another 15% or so got no clear call; they are omitted. For the sample, actives were picked, then their nearest neighbours and some compounds at random. Unmarked numbers belong to inactive results. Calls come from the whole dose curve; as a rule, active = well fitted inhibition curve with a large enough effect; inconclusive = small, poorly fitted or top-dose-only effect; inactive = no such curve, though single readings can be large or run the other way.
% is set by controls: 0 for no effect and ±100 for the full control effect; potency is the fitted concentration of half-maximal effect.

Sequence of Histone-lysine N-methyltransferase EHMT2 (Homo sapiens) (Q96KQ7 913-1193 limits assumed): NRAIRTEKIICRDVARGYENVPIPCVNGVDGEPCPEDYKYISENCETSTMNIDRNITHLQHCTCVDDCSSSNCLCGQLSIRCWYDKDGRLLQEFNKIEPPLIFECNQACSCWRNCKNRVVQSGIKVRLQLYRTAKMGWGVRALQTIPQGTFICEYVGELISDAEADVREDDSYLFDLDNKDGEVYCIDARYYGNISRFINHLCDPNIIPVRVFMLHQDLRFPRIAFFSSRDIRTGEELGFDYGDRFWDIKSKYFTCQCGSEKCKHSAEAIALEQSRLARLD

The assay addresses Histone-lysine N-methyltransferase EHMT2 (Homo sapiens) (UniProt Q96KQ7). In words: qHTS Assay for Inhibitors of Histone Lysine Methyltransferase G9a. Note: nearly all actives have a fitted effect of over 75% in size. The note with it: G9a H3K9 monomethylation, AlphaScreen, 2 h; series mostly up to 59 µM; activity, negative = inhibition: at the top concentration. The procedure, abridged:
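Readings reflect AlphaScreen signal from monomethyl-H3K9 antibody detection. HMT at 20 nM; substrate b-H3K9 500 nM; cofactor SAM 20 uM; 2 h RT reaction; compounds tested as titrations in qHTS with 15 min preincubation.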
(qHTS replaces the single test concentration by a dilution series.)
In the case of `Cc1nc2c(-c3ccccc3)c(C)nn2c(C)c1CCC(=O)NCCc1ccccc1`, the “activity, negative = inhibition” value was 5.72%.

Consider `COc1ccc(OCCCC(=O)Nc2cccc(S(=O)(=O)N3CCCCCC3)c2)cc1`, for which the “activity, negative = inhibition” value is -48.2% [at 12.7 µM].

On to `NC(=O)c1ccc(Nc2ccc3c(c2)CCC3)c([N+](=O)[O-])c1`, for which the “activity, negative = inhibition” value is 20.1% [at 102 µM].

Regarding `Cn1c(-c2sccc2OCc2cccc(C(F)(F)F)c2)n[nH]c1=S`, the Potency was 4.47 µM (active).

In the case of `COc1cccc(NC(=O)N2CCN(C(=O)c3nsc4ccccc34)CC2)c1`, the “activity, negative = inhibition” value is 4.87%.

Take `Cc1ccc(NC(=S)NCCc2ccc(Cl)cc2)c(C)c1`: the activity, negative = inhibition was 35.2% [at 102 µM].

Regarding `O=C(c1ccc(Cl)c([N+](=O)[O-])c1)N1CCN(c2ccccc2)CC1`, the “activity, negative = inhibition” value is -43.7% [at 102 µM].

As to `Cc1ccc(N2C(=O)C3C4C=CC(CC4)C3C2=O)cc1Br` (stereo unspecified), the “activity, negative = inhibition” value is -6.84% [at 0.501 µM].

As for `Cc1ccc(/C=N/NC(=S)Nc2cccc(S(=O)(=O)N(C)C)c2)o1`, the Potency is 50.1 µM (active).

On to `O=C(N/N=C/c1ccccc1O)C1CCCC1`, for which the activity, negative = inhibition was 36.3% [at 102 µM].

With `Cc1ccc(Cl)c(OCC(=O)N2CCc3ccccc3C2)c1`, the “activity, negative = inhibition” value was 4.26% [at 102 µM].

With `COc1ccc(C2NC(=O)N(C)C3=C2C(=O)N(c2ccc(C(=O)O)cc2)C3)cc1` (stereo unspecified), the “activity, negative = inhibition” value was -0.267%.

In the case of `CC(=O)NNc1cc(=O)c2c(=O)n(C)c(=O)n(C)c2[nH]1`, the “activity, negative = inhibition” value is 23.3%.

On to `N#Cc1ccccc1-n1c(N)c(C(=O)N2CCCC2)sc1=S`, for which the “activity, negative = inhibition” value is 19.8% [at 0.501 µM].

Turning to `c1nc(COc2nsnc2N2CCOCC2)cs1`, the “activity, negative = inhibition” value is 15.5% [at 2.33 µM].

In the case of `O=C(O)/C=C/c1ccc(S(=O)(=O)N2CCCCCC2)cc1`, the “activity, negative = inhibition” value is -30.8% [at 102 µM].

For the molecule `COc1cc(/C=N/Nc2nn3cnnc3c3ccccc23)cc(OC)c1OC`, the “activity, negative = inhibition” value was -5.49%.

As for `COc1ccc(NC(=O)C2CCN(c3ccc(Sc4ccc(C)cc4)nn3)CC2)c(OC)c1`, the “activity, negative = inhibition” value is -3.36%.

On to `CC12CCC(=O)N1C(C(=O)NCCN1C(=O)S/C(=C\c3ccccc3F)C1=O)CS2` (stereo unspecified), for which the “activity, negative = inhibition” value is -5.94% [at 12.7 µM].

Turning to `COC(=O)c1ccc(NC(=O)CSc2nnc(Cc3cccn3C)n2-c2ccc(F)cc2)cc1`, the Potency is 44.7 µM (active).

Turning to `COc1ccc(CNC(=O)COc2ccccc2C(=O)c2cnn(-c3ccccc3)c2)cc1OC`, the “activity, negative = inhibition” value is 13.3% [at 12.7 µM].

Regarding `CCCCc1nc2ccccc2c(NC(=O)CN2CCN(C)CC2)c1CCC`, the Potency was 10 µM (active).

For the molecule `COc1ccc(OCCn2ccnc2C)cc1`, the Potency is 8.91 µM (active).

On to `CCC1(C)CC(=O)c2c(ccc3oc(C(=O)Nc4ccc(C(C)=O)cc4)c(C)c23)O1` (stereo unspecified), for which the “activity, negative = inhibition” value was 1.06%.

For the molecule `CC(=O)Nc1ccc(-c2csc(NC(=O)Nc3ccccc3)n2)cc1`, the Potency was 44.7 µM (active).

On to `O=C(COC(=O)Cn1cnc2ccccc2c1=O)NCC12CC3CC(CC(C3)C1)C2`, for which the “activity, negative = inhibition” value was 12.2%.

Consider `COc1ccc(/C=N/NC(=O)c2ccncc2)cc1CN1CCCc2ccccc21`, for which the Potency was 35.5 µM (active).

`CC1CCC(NC(=O)CNC(=O)c2ccc3ccccc3c2)CC1` (stereo unspecified): the activity, negative = inhibition is 5.09% [at 0.501 µM].

Regarding `CCCCC[C@H]1CN(C2CCCCC2)C(=O)[C@@H]1CC(=O)NCc1ccc(OC)cc1`, the “activity, negative = inhibition” value is -11.2% [at 102 µM].

Consider `O=C(c1cc(C(=O)N2CCN(c3ccc(F)cc3)CC2)cc([N+](=O)[O-])c1)N1CCN(c2ccc(F)cc2)CC1`, for which the activity, negative = inhibition was 1.74% [at 0.501 µM].

For `C#CCOCCOCCOCCNc1nc(N2CCN(C(=O)[C@H](C(C)C)n3cc(CCO)nn3)CC2)nc(N2CCN(C(=O)[C@H](C(C)C)n3cc(CCO)nn3)CC2)n1`, the Potency is 44.7 µM (active).
